From publication PMC7862700, “An all-to-all approach to the identification of sequence-specific readers for epigenetic DNA modifications on cytosine”

Tests used:
Experiment in all cases: DAPPL (digital affinity profiling via proximity ligation, sequencing); 10 mM Tris-HCl pH 7.5, 50 mM NaCl, 1 mM DTT, 4% glycerol, room temperature, 30 min; GST-TFs on glutathione beads, 16-mer random dsDNA library, 0.1% formaldehyde crosslink after washing; high values mean tight binding
FLI1 = molecular target: T1, FLI1 (Homo sapiens, UniProt Q01543 1-452); conditions: protein: recombinant; tags: N-terminal GST; dsDNA, one strand shown
T1 sequence: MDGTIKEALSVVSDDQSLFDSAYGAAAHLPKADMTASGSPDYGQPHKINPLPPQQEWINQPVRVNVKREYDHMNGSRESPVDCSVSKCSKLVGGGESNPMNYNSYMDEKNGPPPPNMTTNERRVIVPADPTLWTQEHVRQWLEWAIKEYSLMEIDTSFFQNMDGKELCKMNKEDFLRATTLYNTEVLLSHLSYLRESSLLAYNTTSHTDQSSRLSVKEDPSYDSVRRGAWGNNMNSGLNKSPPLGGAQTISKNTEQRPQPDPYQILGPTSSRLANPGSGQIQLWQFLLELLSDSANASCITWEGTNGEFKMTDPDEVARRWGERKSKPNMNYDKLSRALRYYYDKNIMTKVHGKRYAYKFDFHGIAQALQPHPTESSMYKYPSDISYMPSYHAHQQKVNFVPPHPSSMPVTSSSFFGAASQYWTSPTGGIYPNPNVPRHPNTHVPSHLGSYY
Procedure, shortened: (§1)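 The binding signal reported is, for every hexamer, its read frequency for a factor over its read frequency for the tag-only sample. Reads came from pools of yeast-expressed, GST-fused human transcription factors on glutathione beads, barcoded with DNA and mixed with that sample, which were incubated with 200 nmole of a random double-stranded 16-mer DNA library in Tris/NaCl/DTT/glycerol buffer at room temperature for 30 min. After washing, the pools were crosslinked with 0.1% formaldehyde, proximity-ligated with BsaI/T4 ligase for 1 h at 37 °C, PCR-amplified and sequenced on an Illumina NextSeq500.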

ELK1 = molecular target: T2, ELK1 (Homo sapiens, UniProt P19419 1-428); conditions: protein: recombinant; tags: N-terminal GST; dsDNA, one strand shown
T2 sequence: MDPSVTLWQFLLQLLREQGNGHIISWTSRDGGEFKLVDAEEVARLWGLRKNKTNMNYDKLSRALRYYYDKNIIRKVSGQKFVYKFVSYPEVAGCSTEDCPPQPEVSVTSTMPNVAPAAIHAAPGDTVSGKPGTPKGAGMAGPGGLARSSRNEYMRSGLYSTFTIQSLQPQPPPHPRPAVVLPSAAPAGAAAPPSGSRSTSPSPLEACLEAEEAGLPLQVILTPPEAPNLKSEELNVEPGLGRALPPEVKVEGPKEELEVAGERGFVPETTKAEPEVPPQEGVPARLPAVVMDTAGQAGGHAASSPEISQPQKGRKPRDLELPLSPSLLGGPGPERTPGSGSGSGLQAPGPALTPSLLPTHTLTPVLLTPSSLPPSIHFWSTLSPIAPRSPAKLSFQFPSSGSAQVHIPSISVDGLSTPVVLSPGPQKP
Procedure, shortened: as §1

GABPA = molecular target: T3, GABPA (Homo sapiens, UniProt Q06546 1-454); conditions: protein: recombinant; tags: N-terminal GST; dsDNA, one strand shown
T3 sequence: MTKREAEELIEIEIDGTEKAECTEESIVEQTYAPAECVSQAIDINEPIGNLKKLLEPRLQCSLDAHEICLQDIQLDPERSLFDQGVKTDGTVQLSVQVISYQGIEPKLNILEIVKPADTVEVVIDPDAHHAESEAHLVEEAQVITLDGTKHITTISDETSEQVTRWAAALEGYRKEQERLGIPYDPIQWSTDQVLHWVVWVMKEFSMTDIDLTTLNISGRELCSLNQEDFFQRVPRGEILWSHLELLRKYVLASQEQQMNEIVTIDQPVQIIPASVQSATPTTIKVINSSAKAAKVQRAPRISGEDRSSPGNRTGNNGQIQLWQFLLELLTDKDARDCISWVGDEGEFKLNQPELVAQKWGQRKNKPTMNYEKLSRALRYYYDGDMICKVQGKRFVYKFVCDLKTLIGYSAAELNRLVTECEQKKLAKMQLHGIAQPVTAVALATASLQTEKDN
Procedure, shortened: as §1

ERG = molecular target: T4, ERG (Homo sapiens, UniProt P11308 1-479); conditions: protein: recombinant; tags: N-terminal GST; dsDNA, one strand shown
T4 sequence: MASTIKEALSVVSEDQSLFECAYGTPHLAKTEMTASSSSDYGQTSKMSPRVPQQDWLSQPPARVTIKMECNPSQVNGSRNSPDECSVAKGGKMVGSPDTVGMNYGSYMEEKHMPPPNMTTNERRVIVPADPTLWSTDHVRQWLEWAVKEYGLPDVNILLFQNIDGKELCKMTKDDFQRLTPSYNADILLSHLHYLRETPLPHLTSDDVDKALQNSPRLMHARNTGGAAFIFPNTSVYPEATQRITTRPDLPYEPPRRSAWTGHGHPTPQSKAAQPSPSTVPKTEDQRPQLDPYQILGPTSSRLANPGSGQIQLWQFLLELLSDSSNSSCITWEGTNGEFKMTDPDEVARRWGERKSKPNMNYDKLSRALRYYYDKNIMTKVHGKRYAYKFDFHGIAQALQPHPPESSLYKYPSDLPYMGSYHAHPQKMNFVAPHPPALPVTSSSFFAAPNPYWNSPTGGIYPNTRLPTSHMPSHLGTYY
Procedure, shortened: as §1

ELF1 = ELF1 (Homo sapiens, UniProt P32519 1-619); conditions: protein: recombinant; tags: N-terminal GST; dsDNA, one strand shown
ELF1, sequence (P32519 whole entry): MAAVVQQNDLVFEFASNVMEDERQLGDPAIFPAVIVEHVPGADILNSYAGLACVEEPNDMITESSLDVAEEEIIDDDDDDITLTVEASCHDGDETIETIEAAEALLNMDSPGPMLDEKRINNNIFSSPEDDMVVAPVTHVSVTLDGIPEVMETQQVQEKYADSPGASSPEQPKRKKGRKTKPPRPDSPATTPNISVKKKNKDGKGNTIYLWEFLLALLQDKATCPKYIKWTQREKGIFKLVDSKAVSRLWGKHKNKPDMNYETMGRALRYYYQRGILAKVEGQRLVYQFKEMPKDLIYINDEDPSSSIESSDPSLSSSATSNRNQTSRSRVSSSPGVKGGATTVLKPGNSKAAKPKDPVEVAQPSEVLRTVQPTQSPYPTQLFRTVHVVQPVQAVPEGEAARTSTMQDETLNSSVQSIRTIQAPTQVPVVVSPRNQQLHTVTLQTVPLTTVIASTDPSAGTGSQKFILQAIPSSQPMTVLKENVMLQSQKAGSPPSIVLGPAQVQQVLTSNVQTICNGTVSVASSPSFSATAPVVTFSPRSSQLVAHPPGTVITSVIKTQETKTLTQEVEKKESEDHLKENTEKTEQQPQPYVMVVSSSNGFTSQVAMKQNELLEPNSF
Procedure, shortened: as §1

SPI1 = SPI1 (Homo sapiens, UniProt P17947 1-270); conditions: protein: recombinant; tags: N-terminal GST; dsDNA, one strand shown
Procedure, shortened: as §1

SPIB = SPIB (Homo sapiens, UniProt Q01892 1-262); conditions: protein: recombinant; tags: N-terminal GST; dsDNA, one strand shown
SPIB, sequence (Q01892 whole entry): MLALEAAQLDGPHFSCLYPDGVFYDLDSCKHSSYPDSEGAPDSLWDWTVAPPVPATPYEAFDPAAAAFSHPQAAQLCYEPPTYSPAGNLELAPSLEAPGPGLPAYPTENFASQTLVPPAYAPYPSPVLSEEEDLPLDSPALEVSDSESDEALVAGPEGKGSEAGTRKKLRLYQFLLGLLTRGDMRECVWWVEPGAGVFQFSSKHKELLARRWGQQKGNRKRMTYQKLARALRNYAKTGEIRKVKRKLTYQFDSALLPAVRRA
Procedure, shortened: as §1

ELK3 = molecular target: T5, ELK3 (Homo sapiens, UniProt P41970 1-407); conditions: protein: recombinant; tags: N-terminal GST; dsDNA, one strand shown
T5 sequence: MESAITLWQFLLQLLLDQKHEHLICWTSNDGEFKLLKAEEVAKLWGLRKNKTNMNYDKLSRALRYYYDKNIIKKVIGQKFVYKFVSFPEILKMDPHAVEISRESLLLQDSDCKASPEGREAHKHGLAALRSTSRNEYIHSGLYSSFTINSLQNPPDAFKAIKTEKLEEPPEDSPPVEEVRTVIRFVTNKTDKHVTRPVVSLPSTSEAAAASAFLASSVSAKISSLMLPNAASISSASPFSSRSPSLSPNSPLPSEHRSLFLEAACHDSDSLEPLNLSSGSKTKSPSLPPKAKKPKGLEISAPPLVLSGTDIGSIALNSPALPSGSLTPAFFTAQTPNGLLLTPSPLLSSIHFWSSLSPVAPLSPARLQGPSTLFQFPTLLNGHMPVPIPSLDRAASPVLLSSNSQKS
Procedure, shortened: as §1

FEV = molecular target: T6, FEV (Homo sapiens, UniProt Q99581 1-238); conditions: protein: recombinant; tags: N-terminal GST; dsDNA, one strand shown
T6 sequence: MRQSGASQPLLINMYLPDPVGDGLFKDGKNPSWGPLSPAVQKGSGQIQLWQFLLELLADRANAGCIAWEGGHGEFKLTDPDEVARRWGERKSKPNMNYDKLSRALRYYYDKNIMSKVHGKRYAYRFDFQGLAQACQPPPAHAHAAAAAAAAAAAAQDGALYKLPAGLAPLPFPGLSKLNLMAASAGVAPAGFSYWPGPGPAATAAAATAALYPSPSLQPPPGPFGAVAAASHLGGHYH
Procedure, shortened: as §1

ETV5 = ETV5 (Homo sapiens, UniProt P41161 1-510); conditions: protein: recombinant; tags: N-terminal GST; dsDNA, one strand shown
ETV5, sequence (P41161 whole entry): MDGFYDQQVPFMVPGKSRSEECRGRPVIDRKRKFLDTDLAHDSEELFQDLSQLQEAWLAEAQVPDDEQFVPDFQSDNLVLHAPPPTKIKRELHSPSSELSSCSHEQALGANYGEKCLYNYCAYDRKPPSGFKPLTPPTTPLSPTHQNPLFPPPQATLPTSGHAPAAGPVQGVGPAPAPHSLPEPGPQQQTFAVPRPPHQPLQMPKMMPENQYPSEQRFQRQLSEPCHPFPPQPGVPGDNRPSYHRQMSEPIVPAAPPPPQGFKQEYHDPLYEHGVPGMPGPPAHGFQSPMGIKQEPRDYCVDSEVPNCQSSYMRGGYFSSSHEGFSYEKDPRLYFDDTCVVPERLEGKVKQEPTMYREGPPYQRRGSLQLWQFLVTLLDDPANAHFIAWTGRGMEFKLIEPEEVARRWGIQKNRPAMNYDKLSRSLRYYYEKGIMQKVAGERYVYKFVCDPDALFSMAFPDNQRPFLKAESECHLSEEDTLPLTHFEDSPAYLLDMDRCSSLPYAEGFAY
Procedure, shortened: as §1

HSF1 = HSF1 (Homo sapiens, UniProt Q00613 1-529); conditions: protein: recombinant; tags: N-terminal GST; chain copies: 3; dsDNA, one strand shown
HSF1, sequence (Q00613 whole entry): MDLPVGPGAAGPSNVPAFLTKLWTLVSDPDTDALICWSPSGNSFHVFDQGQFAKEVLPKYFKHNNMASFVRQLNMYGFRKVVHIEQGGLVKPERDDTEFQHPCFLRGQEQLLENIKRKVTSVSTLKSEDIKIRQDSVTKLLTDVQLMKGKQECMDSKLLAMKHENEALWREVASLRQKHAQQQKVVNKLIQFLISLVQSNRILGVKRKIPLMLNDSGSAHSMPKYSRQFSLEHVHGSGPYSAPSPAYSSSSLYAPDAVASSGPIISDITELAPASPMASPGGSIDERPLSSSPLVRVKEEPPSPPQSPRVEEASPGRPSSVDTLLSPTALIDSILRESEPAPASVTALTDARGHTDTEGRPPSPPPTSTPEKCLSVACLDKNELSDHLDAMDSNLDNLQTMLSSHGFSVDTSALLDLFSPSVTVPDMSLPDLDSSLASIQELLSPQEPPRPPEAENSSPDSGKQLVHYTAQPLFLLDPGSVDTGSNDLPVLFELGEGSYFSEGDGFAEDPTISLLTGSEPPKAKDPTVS
Procedure, shortened: as §1

SPIC = molecular target: T7, SPIC (Homo sapiens, UniProt Q8N5J4 1-248); conditions: protein: recombinant; tags: N-terminal GST; dsDNA, one strand shown
T7 sequence: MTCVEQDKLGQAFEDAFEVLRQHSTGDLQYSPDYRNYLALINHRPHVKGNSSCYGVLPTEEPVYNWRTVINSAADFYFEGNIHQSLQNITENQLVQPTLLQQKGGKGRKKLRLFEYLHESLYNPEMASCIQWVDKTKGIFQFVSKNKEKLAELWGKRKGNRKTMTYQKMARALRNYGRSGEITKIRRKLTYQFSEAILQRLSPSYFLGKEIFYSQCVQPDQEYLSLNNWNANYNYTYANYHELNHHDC
Procedure, shortened: as §1

ELF4 = ELF4 (Homo sapiens, UniProt Q99607 1-663); conditions: protein: recombinant; tags: N-terminal GST; dsDNA, one strand shown
ELF4, sequence (Q99607 whole entry): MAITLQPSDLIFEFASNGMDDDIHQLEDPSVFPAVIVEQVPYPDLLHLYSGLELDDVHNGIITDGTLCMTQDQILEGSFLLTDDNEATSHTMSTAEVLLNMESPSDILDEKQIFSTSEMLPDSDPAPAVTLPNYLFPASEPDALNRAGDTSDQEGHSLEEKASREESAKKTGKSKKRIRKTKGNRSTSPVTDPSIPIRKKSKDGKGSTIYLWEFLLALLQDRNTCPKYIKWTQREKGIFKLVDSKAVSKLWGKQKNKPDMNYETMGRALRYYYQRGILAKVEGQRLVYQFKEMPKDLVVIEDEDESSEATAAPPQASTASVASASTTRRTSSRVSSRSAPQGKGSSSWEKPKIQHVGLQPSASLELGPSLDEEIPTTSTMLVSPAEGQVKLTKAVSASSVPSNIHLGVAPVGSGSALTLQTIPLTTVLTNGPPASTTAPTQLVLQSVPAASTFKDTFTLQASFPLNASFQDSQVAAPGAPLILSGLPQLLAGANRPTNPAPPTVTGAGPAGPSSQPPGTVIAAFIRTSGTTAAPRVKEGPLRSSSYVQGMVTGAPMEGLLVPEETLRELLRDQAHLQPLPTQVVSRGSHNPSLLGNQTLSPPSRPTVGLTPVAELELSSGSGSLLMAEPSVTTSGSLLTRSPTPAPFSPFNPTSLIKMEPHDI
Procedure, shortened: as §1

ELK4 = molecular target: T8, ELK4 (Homo sapiens, UniProt P28324-2 1-405); conditions: protein: recombinant; tags: N-terminal GST; dsDNA, one strand shown
T8 sequence: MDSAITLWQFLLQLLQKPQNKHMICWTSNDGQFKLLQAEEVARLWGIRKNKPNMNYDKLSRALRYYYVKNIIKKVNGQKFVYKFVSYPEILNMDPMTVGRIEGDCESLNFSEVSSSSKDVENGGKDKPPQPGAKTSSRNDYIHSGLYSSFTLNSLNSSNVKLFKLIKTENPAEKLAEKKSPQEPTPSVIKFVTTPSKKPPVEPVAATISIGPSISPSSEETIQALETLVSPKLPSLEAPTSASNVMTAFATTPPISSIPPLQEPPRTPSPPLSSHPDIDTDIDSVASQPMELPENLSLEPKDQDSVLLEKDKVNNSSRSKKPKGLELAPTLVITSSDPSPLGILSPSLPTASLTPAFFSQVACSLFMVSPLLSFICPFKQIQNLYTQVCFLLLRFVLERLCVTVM
Procedure, shortened: as §1

ETV2 = molecular target: T9, ETV2 (Homo sapiens, UniProt O00321 1-342); conditions: protein: recombinant; tags: N-terminal GST; dsDNA, one strand shown
T9 sequence: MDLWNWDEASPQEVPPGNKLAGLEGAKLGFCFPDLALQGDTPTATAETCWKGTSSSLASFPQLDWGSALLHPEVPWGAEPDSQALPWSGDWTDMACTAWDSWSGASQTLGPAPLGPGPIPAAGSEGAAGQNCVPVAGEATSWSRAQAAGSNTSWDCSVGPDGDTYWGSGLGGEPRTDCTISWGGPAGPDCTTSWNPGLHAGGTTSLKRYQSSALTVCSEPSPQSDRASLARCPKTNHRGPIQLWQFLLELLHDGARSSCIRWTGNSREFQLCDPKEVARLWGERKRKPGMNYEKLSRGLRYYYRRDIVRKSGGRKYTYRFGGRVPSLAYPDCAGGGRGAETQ
Procedure, shortened: as §1

ELF3 = molecular target: T10, ELF3 (Homo sapiens, UniProt P78545 1-371); conditions: protein: recombinant; tags: N-terminal GST; dsDNA, one strand shown
T10 sequence: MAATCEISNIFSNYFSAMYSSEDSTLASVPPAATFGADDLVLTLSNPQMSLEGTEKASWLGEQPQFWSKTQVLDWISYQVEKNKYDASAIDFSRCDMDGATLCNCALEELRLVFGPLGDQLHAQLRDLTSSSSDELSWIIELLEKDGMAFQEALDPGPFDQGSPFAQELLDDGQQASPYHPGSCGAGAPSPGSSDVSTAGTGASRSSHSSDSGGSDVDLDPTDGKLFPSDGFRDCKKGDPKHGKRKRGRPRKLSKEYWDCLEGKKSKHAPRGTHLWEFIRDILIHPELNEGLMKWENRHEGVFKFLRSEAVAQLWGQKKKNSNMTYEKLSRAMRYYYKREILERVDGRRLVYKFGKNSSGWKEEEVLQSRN
Procedure, shortened: as §1

ETV1 = ETV1 (Homo sapiens, UniProt P50549 1-477); conditions: protein: recombinant; tags: N-terminal GST; dsDNA, one strand shown
ETV1, sequence (P50549 whole entry): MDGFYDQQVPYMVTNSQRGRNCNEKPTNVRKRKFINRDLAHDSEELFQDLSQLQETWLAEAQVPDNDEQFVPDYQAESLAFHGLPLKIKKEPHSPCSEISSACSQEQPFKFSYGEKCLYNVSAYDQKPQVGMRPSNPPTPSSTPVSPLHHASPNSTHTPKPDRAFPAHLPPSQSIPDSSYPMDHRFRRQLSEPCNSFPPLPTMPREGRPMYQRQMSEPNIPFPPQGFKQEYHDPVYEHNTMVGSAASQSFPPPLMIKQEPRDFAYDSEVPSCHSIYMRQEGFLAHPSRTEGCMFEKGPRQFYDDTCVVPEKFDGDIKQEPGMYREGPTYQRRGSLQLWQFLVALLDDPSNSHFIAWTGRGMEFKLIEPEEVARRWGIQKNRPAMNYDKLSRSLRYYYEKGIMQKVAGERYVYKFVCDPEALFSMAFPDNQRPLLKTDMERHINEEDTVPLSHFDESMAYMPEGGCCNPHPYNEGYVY
Procedure, shortened: as §1

ACACGA was tested, and the binding signal (FLI1) was 1.08 fold enrichment (6-mer frequency, TF over GST control), the binding signal (ELK1) was 1.1 fold enrichment (6-mer frequency, TF over GST control) and the binding signal (GABPA) was 1.11 fold enrichment (6-mer frequency, TF over GST control). The binding signal (ERG) was 1.02 fold enrichment (6-mer frequency, TF over GST control), the binding signal (ELF1) was 1.1 fold enrichment (6-mer frequency, TF over GST control) and the binding signal (SPI1) was 1.07 fold enrichment (6-mer frequency, TF over GST control). The binding signal (SPIB) was 1.04 fold enrichment (6-mer frequency, TF over GST control), the binding signal (ELK3) was 1.1 fold enrichment (6-mer frequency, TF over GST control) and the binding signal (FEV) was 1.1 fold enrichment (6-mer frequency, TF over GST control). The binding signal (ETV5) was 1.15 fold enrichment (6-mer frequency, TF over GST control), the binding signal (HSF1) was 1.02 fold enrichment (6-mer frequency, TF over GST control) and the binding signal (SPIC) was 1.11 fold enrichment (6-mer frequency, TF over GST control). The binding signal (ELF4) was 1.2 fold enrichment (6-mer frequency, TF over GST control), the binding signal (ELK4) was 1.16 fold enrichment (6-mer frequency, TF over GST control) and the binding signal (ETV2) was 1.08 fold enrichment (6-mer frequency, TF over GST control). The binding signal (ELF3) was 1.01 fold enrichment (6-mer frequency, TF over GST control) and the binding signal (ETV1) was 1.1 fold enrichment (6-mer frequency, TF over GST control).
